Assay results: PubChem BioAssay (Tox21)
“And” between values parts separate entries of the source, which are not always exact repeats. Identical values can stand only once. Inconclusive results are not listed. The source made the active and inactive calls. Unless noted, calls follow the shape of the full dose curve.

Columns and labels:
[1] = Nuclear factor erythroid 2-related factor 2/antioxidant responsive element (Nrf2/ARE) small molecule agonists: luciferase reporter gene qHTS assay in human keratinocytes (AID 1919969); also: nearly all actives have a fitted effect of over 35% in size; also: potency is read from the fitted curve at half-maximal effect
[2] = target: Gonadotropin-releasing hormone receptor (Homo sapiens) (UniProt P30968); assay: Human gonadotropin-releasing hormone receptor (GnRHR) small molecule agonists, calcium flux assay in GnRHR-HEK293 cells (AID 1920063); also: nearly all actives have a fitted effect of over 35% in size
Chain of Gonadotropin-releasing hormone receptor (Homo sapiens) (P30968 whole entry, looked up): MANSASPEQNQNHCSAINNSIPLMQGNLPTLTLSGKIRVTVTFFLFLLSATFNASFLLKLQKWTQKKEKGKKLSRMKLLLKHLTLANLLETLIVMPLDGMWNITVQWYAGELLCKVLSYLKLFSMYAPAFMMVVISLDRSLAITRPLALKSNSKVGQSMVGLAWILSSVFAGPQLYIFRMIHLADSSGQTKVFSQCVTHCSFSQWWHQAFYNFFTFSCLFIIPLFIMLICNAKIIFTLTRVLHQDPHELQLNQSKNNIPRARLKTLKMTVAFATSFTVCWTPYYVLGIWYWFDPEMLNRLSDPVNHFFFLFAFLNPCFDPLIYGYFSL
Summary of the method: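 HEK293 cells stably expressing human GnRHR were dye-loaded for 1 h at 37 C. Compound was added in agonist mode and fluorescence (Ex/Em 480/540) recorded kinetically for 3 min. Fifteen concentrations, triplicates.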

[3] = target: KiSS-1 receptor (Homo sapiens) (UniProt Q969F8); assay: Human kisspeptin (KISS1R) small molecule agonists, calcium flux assay in KISS1R-HEK293 cells (AID 1920064; active = well fitted activation curve with a large enough effect in the repeat runs)
Chain of KiSS-1 receptor (Homo sapiens) (Q969F8 whole entry, looked up): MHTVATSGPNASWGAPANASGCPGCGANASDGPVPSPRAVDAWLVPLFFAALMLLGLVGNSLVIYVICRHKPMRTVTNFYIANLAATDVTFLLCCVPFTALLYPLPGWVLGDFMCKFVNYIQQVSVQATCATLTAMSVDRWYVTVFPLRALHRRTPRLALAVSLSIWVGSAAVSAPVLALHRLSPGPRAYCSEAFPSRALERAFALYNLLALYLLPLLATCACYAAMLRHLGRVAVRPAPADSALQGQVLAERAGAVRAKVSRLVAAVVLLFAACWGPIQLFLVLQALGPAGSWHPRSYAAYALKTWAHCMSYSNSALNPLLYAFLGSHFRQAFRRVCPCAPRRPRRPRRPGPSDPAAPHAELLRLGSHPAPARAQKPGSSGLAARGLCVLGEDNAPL
Summary of the method: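 HEK293 cells stably expressing human KISS1R were loaded with calcium dye for 1 h at 37 C, then given compound; fluorescence (Ex/Em 480/540) was read kinetically for 3 min. Fifteen concentrations, triplicate.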

[4] = G protein-coupled receptor (GPCR) small molecule agonists, calcium flux assay: HEK293 wild type cell line counter screen (AID 1920065)
Summary of the method: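 Wild-type HEK293 cells plated 18 h, loaded with calcium dye 1 h at 37 C, then compounds added in agonist mode (ATP as positive control). Kinetic fluorescence Ex/Em 480/540 recorded 3 min at 1 sec intervals; 15 concentrations, triplicate.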

[5] = p53 small molecule agonists, cell-based qHTS assay with human liver microsomes: qHTS cell viability counter screen (AID 1963579); also: nearly all actives have a fitted effect of over 45% in size
Summary of the method: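 Luminescent CellTiter-Glo read-out, 30 min at room temperature, gauged cytotoxicity in p53RE-bla cells exposed 16 h at 37 C to DMSO-dissolved compounds with metabolic activation by human liver microsomes and NADPH, each 0.5 mg/mL final.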

[6] = p53 small molecule agonists, cell-based qHTS assay with rat liver microsomes: qHTS cell viability counter screen (AID 1963580); also: nearly all actives have a fitted effect of over 45% in size
Summary of the method: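 p53RE-bla HCT-116 cells (4,000/well) rested 5 h at 37 C, then given Tox21 compounds in DMSO with rat liver microsomes (0.5 mg/mL final) plus NADPH (0.5 mg/mL final) for 16 h at 37 C. Viability read by CellTiter-Glo luminescence after 30 min at room temperature.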

[7] = p53 small molecule agonists, cell-based qHTS assay: qHTS cell viability counter screen (AID 1963581); also: nearly all actives have a fitted effect of over 45% in size
Summary of the method: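 p53RE-bla HCT-116 cells, compounds added 5 h after plating and incubated 16 h at 37 C. Cytotoxicity measured in the same wells as intracellular ATP by CellTiter-Glo luminescence after 30 min at room temperature.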

[8] = target: 5-hydroxytryptamine receptor 2A (Homo sapiens) (UniProt P28223); assay: 5-hydroxytryptamine receptor 2A (HTR2A) small molecule antagonists, cell-based qHTS assay (AID 1963586); also: nearly all actives have a fitted effect of over 45% in size
Chain of 5-hydroxytryptamine receptor 2A (Homo sapiens) (P28223 whole entry, looked up): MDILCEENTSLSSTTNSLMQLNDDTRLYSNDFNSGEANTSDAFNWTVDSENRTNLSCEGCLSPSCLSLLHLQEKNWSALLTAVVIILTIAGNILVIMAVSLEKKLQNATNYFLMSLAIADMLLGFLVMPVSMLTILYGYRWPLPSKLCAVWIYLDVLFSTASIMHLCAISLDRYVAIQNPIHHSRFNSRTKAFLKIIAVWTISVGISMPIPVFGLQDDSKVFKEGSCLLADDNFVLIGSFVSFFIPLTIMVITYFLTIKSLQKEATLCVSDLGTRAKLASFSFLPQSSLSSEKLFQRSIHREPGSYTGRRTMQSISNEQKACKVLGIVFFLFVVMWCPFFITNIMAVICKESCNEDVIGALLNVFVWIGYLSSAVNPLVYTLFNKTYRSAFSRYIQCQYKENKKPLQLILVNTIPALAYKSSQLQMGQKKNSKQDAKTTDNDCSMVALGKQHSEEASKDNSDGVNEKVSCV
Summary of the method: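 Antagonist-mode intracellular calcium assay: DOI (4 nM) added after 5 min compound pre-incubation at room temperature to dye-loaded HTR2A-CHO cells. Fluorescence followed for 3 min, sampled every second.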

[9] = target: 5-hydroxytryptamine receptor 2A (Homo sapiens) (UniProt P28223); assay: 5-hydroxytryptamine receptor 2A (HTR2A) small molecule agonists, cell-based qHTS assay (AID 1963587); also: nearly all actives have a fitted effect of over 30% in size; also: potency is read from the fitted curve at half-maximal effect
Summary of the method: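 HTR2A-CHO cells, plated 18 h at 37 C/5% CO2, dye-loaded 1 h at 37 C; compounds in DMSO added by pin tool (agonist mode). Intracellular calcium flux read as kinetic fluorescence on FDSS over 2 min at 1 s intervals.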

[10] = target: Muscarinic acetylcholine receptor M1 (Homo sapiens) (UniProt P11229); assay: Cholinergic receptor muscarinic 1 (CHRM1) small molecule agonists, cell-based qHTS assay (AID 1963589); also: nearly all actives have a fitted effect of over 35% in size
Chain of Muscarinic acetylcholine receptor M1 (Homo sapiens) (P11229 whole entry, looked up): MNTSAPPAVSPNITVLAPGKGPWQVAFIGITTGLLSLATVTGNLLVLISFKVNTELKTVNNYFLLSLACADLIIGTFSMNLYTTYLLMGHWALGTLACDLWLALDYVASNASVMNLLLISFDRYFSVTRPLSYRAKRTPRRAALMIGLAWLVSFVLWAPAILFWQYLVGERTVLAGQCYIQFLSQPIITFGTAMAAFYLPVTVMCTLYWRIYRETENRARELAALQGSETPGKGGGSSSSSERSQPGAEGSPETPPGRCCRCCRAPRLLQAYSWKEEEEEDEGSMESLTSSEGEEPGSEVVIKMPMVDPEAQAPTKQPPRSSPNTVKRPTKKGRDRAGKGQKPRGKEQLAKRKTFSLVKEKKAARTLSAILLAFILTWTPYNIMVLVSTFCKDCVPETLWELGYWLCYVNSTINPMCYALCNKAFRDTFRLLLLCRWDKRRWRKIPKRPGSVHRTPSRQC
Summary of the method: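 CHO cells stably expressing human CHRM1 were loaded with calcium dye for 1 h at 37 C, then compound was added in agonist mode. Intracellular calcium fluorescence was followed kinetically at 1 s intervals. Fifteen concentrations were tested in three independent runs.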

[11] = cAMP Responsive Elements (CRE) small molecule agonists, cell-based qHTS assay (AID 1963590)
Summary of the method: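 CRE-bla HEK 293T cells, 2,000/well in DMEM with 10% dialyzed FBS and 25 mM HEPES, pre-incubated 18 h at 37 C, then exposed to compound 3 h at 37 C. Beta-lactamase reporter read with LiveBLAzer B/G FRET substrate after 2 h at room temperature.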

[12] = cAMP Responsive Elements (CRE) small molecule antagonists, cell-based qHTS assay (AID 1963591; active = well fitted inhibition curve with a large enough effect in the signal ratio in the repeat runs, not every such curve was filed as active; the % refers to the signal ratio)
Summary of the method: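 CRE-bla HEK293T cells plated 18 h, then given compound plus NKH477 at 0.25 uM final for 3 h at 37C. Beta-lactamase reporter read with LiveBLAzer B/G FRET substrate after 2 h at room temperature.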

[13] = target: Beta-2 adrenergic receptor (Homo sapiens) (UniProt P07550); assay: Adrenergic beta2 receptor (ADRB2) small molecule antagonists, cell-based qHTS assay (AID 1963592); also: series mostly up to about 92 µM; nearly all actives have a fitted effect of over 50% in size
Chain of Beta-2 adrenergic receptor (Homo sapiens) (P07550 whole entry, looked up): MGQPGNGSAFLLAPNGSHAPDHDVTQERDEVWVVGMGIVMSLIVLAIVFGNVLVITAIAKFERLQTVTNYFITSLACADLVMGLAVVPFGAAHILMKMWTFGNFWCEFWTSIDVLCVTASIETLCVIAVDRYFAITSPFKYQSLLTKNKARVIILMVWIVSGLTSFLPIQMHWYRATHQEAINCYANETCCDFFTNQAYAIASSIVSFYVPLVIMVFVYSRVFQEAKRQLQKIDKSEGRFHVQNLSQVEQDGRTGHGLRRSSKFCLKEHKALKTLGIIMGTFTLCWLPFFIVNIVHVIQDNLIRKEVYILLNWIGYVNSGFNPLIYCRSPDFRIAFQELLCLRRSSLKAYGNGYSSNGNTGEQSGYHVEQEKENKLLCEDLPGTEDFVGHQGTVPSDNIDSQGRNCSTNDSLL
Summary of the method: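 Cells (CHO, stable ADRB2 overexpression) incubated 18-20hr at 37C; compounds added from DMSO; agonist mix (1nM isoproterenol, 100uM IBMX, 25uM Ro-20-1724) added; 0.5hr RT; d2-cAMP and anti-cAMP-cryptate added; 1hr RT; 665/615 nm read.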

[14] = target: Beta-2 adrenergic receptor (Homo sapiens) (UniProt P07550); assay: Adrenergic beta2 receptor (ADRB2) small molecule agonists, cell-based qHTS assay (AID 1963593);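 also: CHO cells stably overexpressing human ADRB2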
Summary of the method: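 CHO cells stably over-expressing ADRB2 were plated overnight at 37C, then dosed with compounds plus a stimulation mix containing 100uM IBMX and 25uM Ro-20-1724 for 0.5hr at room temperature. cAMP was measured by HTRF competition, 1hr.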

[15] = target: D(2) dopamine receptor (Homo sapiens) (UniProt P14416); assay: Dopamine D2 receptor (DRD2) small molecule agonists, cell-based qHTS assay (AID 1963594); also: nearly all actives have a fitted effect of over 35% in size; also: potency is read from the fitted curve at half-maximal effect
Chain of D(2) dopamine receptor (Homo sapiens) (P14416 whole entry, looked up): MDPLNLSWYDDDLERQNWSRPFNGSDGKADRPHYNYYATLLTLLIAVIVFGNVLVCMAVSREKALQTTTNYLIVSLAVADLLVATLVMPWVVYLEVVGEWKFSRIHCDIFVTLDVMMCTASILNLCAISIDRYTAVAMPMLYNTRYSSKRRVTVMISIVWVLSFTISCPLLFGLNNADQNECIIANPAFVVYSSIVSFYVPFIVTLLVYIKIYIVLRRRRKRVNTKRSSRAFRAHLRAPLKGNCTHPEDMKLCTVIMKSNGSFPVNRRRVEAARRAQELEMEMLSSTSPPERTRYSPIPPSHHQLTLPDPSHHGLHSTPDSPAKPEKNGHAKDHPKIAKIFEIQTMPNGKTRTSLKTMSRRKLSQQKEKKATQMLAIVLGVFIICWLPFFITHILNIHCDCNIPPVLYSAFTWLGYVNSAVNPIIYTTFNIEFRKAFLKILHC
Summary of the method: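 HEK293 cells stably expressing DRD2 were cultured 24 h at 37 C, then given Ro20-1724 (0.1 mM final) and compounds for 10 min at room temperature. NKH477 (200nM) was then added for 30 min. cAMP was read by HTRF.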

[16] = target: D(2) dopamine receptor (Homo sapiens) (UniProt P14416); assay: Dopamine D2 receptor (DRD2) small molecule antagonists, cell-based qHTS assay (AID 1963595; active = well fitted inhibition curve with a large enough effect in the signal ratio in the repeat runs, with a control signal flat; the % refers to the signal ratio)
Summary of the method: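 Human DRD2 antagonist qHTS measuring cAMP by HTRF. The cells are exposed to compound for 10 min, then to NKH477 (200 nM) and quinpirole (12 nM) for 30 min at RT, with Ro20-1724 (0.1 mM) present throughout.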

[17] = p53 small molecule agonists, cell-based qHTS assay with rat liver microsomes (AID 1963578)
Summary of the method: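 Rat liver microsome activation: microsomes 0.5 mg/mL, NADPH 0.5 mg/mL final; p53RE-bla cells, 16 h 37 C; LiveBLAzer readout, 2 h RT dark.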

[18] = target: Muscarinic acetylcholine receptor M1 (Homo sapiens) (UniProt P11229); assay: Cholinergic receptor muscarinic 1 (CHRM1) small molecule antagonists, cell-based qHTS assay (AID 1963588); also: nearly all actives have a fitted effect of over 40% in size
Summary of the method: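 CHRM1-CHO calcium-flux assay, antagonist mode. Cells were seeded 18 h, dye-loaded 1 h at 37 C and given compound for 5 min at RT, then acetylcholine was added at 50nM. FDSS fluorescence was read 3 min; 15 concentrations, three runs.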

[19] = p53 small molecule agonists, cell-based qHTS assay (AID 1963582; active = well fitted activation curve with a large enough effect in the signal ratio in the repeat runs, not every such curve was filed as active; the % refers to the signal ratio)
Summary of the method: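 p53RE-bla reporter cells, compounds added in DMSO after 5 h plating, incubated 16 h at 37 C. Beta-lactamase read via 2 h room-temperature LiveBLAzer B/G FRET substrate, fluorescence intensity.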
% is scaled to controls: 0 for no effect and ±100 for the full control effect.

COP(=O)(OC)OC(Br)C(Cl)(Cl)Br (configuration not stated)
active: Potency [1] 27.3 µM and 54.5 µM
inactive: Potency [2] | Potency [3] | Potency [4] | Potency [5] | Potency [6] | Potency [7] | Potency [8] | Potency [9] | Potency [10] | Potency [11] | Potency [12] | Potency [13] | Potency [14] | Potency [15] | Potency [16]

Cc1c(F)c(F)c(COC(=O)C2C(/C=C(\Cl)C(F)(F)F)C2(C)C)c(F)c1F (configuration not stated)
active: Potency [1] 30.6 µM
inactive: Potency [2] | Potency [3] | Potency [4] | Potency [17] | Potency [6] | Potency [7] | Potency [8] | Potency [9] | Potency [10] | Potency [12] | Potency [13]

Nc1c(Br)cc(Br)c2c1C(=O)c1ccccc1C2=O
inactive: activity, positive = activation [1] 4.98% [at 19 µM] | activity change [2] 1.8% [at 11.8 µM, stronger effect = higher value] | activation [3] 7.67% [at 15.8 µM] | activation [4] 0.165% [at 11.8 µM] | activity change, negative = cytotoxicity [5] 2.22% [at 13.5 µM] | activity change, negative = cytotoxicity [6] -8.42% [at 13.5 µM] | activity change, negative = cytotoxicity [7] 13.4% [at 13.5 µM] | activity, negative = inhibition [8] 6.3% [at 12.7 µM] | activation [9] -1.81% [at 15.9 µM] | activity, negative = inhibition [18] -4.93% [at 12.6 µM] | activation [10] -0.118% [at 15.8 µM] | activation [11] -1.39% [at 19 µM] | activity change, negative = inhibition [13] 17.4% [at 19 µM] | activation [15] -0.116% [at 19 µM] | activity change, negative = inhibition [16] 9% [at 18.9 µM]

NNCc1ccccc1
inactive: Potency [1] | Potency [2] | Potency [3] | Potency [4] | Potency [5] | Potency [6] | Potency [7] | Potency [8] | Potency [9] | Potency [10] | Potency [11] | Potency [12] | Potency [13] | Potency [15] | Potency [16]

Oc1ccc([C@H]2CNCc3c2ccc(O)c3O)cc1O
active: Potency [9] 9.52 µM | Potency [15] 17.4 µM
inactive: Potency [1] | Potency [2] | Potency [3] | Potency [4] | Potency [5] | Potency [7] | Potency [18] | Potency [10] | Potency [11] | Potency [12] | Potency [16]

COP(N)(=S)OC
inactive: Potency [1] | Potency [2] | Potency [3] | Potency [4] | Potency [5] | Potency [6] | Potency [7] | Potency [19] | Potency [8] | Potency [9] | Potency [10] | Potency [11] | Potency [12] | Potency [13] | Potency [15] | Potency [16]
